Experimental findings from PubChem BioAssay are described below.

Active and inactive are the calls of the source.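 The calls were made as follows, unless noted: active = NADPH fluorescence slope more negative than the mean of all samples by about 3 SD, 99.7% confidence; inactive = the rest.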

The term inhibition denotes the relative decrease from the control value, in per cent.

Test [1] can be described thus: inhibitors of TNFa-induced NFkB p65 translocation, primary screen, imaging, HUVEC, MLSMR starter and 10KST1 sets (AID 438;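 active = inhibition above 20% together with a positive visual image hit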;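 also: compound added about 3h40 before a 20 min TNFalpha stimulation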;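 as to inhibition: signal is the nuclear over cytoplasmic p65 intensity ratio per well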). Conditions: HUVEC TNFa-induced p65 nuclear translocation; cell count: measured here: nuclei count (cytotoxicity indicator), at 2.08 µM; inhibition: at 2 µM, stronger effect = higher value, 0% TNFa-plus-vehicle, 100% no-TNFa wells.
Test [2] in a line: reduction of polyQ htt aggregates in cells – imaging, exon1htt(103Q)mCFP cells, high-content imaging, primary screen (AID 483;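 active = visual image review flags a hit and inhibition of aggregation exceeds 20%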;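 also: compound exposure lasted 3 days before fixation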;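 as to nuclei count: percent of the per-plate median nuclei count of sample wells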). Conditions: exon1htt(103Q)mCFP cell line, aggregate imaging, at 2 µM; inhibition of aggregation: stronger effect = higher value; nuclei count: measured here: cell count, toxicity.
Test [3] can be described thus: endothelial E-selectin expression blockers – imaging, HUVEC, immunofluorescence, MLSMR starter and 10KST1 sets, primary screen (AID 487;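 active = visually confirmed hit in the image check and inhibition above 20%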;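 as to inhibition: signal is fraction of cell area covered by stained E-selectin grains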;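 as to nuclei count: 100% = median nuclei count of all wells on the same plate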). Conditions: HUVEC TNFalpha-induced E-selectin immunofluorescence imaging, at 2 µM; inhibition: stronger effect = higher value; nuclei count: measured here: cell number, toxicity.
Test [4] addresses Voltage-gated potassium channel subunit beta-2 (Rattus norvegicus) (UniProt P62483). Put plainly: inhibitors of rat Kvbeta2 reductase activity – biochemical, NADPH fluorescence, primary screen (AID 622;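 active = fluorescence slope higher than the sample average by over 3 SD, cut at about -0.22 in these data, passing the limit was not always enough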;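 also: slope of raw intensity against log time taken from 70 to 1610 s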). Conditions: recombinant KvBeta, 4-cyanobenzaldehyde reduction, at 10 µM, stronger effect = higher value.
The target is the same in test [5]. Put plainly: enhancers of rat Kvbeta2 NADPH turnover – biochemical, NADPH fluorescence, primary screen (AID 623).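 Also: fluorescence intensity change per second fitted from 20 to 320 s.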 The following applies: Recombinant KvBeta, NADPH fluorescence decrease slope, 10 min; at 10 µM; stronger effect = lower value.
The target in test [6] is Alpha-2C adrenergic receptor (Homo sapiens) (UniProt P18825). Put plainly: compounds altering alpha2C-coupled GIRK flux – cell-based, HEK293 alpha2C/GIRK1/2, thallium flux, primary screen (AID 624;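 active = fluorescence slope after compound addition differing from the mean of all screened samples at 99.7% confidence, in either direction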;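 also: slope of fluorescence ratio to pre-addition baseline per second over 15 to 24 s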). The following applies: thallium flux BTC fluorescence, at 10 µM, actives lie on both sides.
Chain of Alpha-2C adrenergic receptor (Homo sapiens) (P18825 whole entry, looked up): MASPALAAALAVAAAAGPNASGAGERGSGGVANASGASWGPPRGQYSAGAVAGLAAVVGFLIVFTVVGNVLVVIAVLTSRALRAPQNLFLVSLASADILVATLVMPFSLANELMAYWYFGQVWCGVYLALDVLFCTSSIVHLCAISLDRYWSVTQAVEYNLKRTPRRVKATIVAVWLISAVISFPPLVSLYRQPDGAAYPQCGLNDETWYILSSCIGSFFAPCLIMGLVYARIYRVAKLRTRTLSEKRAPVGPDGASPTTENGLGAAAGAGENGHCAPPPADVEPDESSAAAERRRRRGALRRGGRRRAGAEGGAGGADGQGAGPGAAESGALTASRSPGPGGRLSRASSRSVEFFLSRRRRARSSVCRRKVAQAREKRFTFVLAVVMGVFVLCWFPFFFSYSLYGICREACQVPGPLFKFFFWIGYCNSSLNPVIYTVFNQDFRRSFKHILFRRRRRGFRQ
Test [7] is described as follows: blockers of RIG-like receptor reporter activation – cell-based, Sendai virus stimulus, luciferase, 10K MLSCN set, TLR/RLR signaling modifier project, primary screen (AID 602276;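 active = inhibition at or above 50% at 10 µM; inactive = inhibition below 50%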;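 also: firefly luciferase from ISG56 promoter only with Renilla not read in this screen; 0% = Sendai virus plus DMSO and 100% = medium plus DMSO without virus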). Conditions: HEK293 RL24 IRF3 luciferase reporter, at 10 µM, stronger effect = higher value. (In general: A reporter such as luciferase makes a cellular process visible.)
Test [8] in a line: TLR3 IRF3 reporter activation blockers – cell-based, poly I:C stimulus, luciferase, 10K MLSCN set, primary screen (AID 602277;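 active = inhibition of the reporter signal at or above 50%; inactive = inhibition below 50%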). Conditions: HEK293-TLR3 RL24 IRF3 luciferase reporter, at 10 µM, stronger effect = higher value.

Chain of Voltage-gated potassium channel subunit beta-2 (Rattus norvegicus) (P62483 whole entry, looked up): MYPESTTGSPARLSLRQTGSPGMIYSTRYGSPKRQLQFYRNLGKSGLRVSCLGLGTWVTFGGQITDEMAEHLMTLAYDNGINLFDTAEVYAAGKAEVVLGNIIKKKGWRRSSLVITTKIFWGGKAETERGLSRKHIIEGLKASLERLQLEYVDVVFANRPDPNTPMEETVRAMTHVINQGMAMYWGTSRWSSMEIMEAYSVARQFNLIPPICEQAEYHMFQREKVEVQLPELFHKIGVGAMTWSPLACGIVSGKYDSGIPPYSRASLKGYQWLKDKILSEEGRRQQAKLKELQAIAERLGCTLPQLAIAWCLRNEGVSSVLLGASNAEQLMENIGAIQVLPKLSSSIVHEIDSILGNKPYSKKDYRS

For the compound `Cn1c(=O)c2c(nc(CN3CCCCC3)n2CCCc2ccccc2)n(C)c1=O`, the cell count in test [1] is 431. Moreover, the inhibition in test [1] is 10.1% (inactive); in test [3], 38.4% (inactive); in test [7], 15.4% (inactive); in test [8], 44.7% (inactive). For the same compound, the inhibition of aggregation in test [2] was -30.7% (inactive). For the same compound, the nuclei count in test [2] and in test [3] was 102% in each case. For the same compound, in test [4], the fluorescence slope is -0.46 (inactive). Moreover, the NADPH fluorescence slope in test [5] is -9.8e-06 (inactive). Moreover, the slope in test [6] is 0.00664 (inactive).
Regarding `CC1CN(c2nc(-c3ccccc3)nc3ccccc23)CC(C)O1` (configuration not stated), in test [1], the cell count turned out to be 407. Also, the inhibition in test [1] was -6% (inactive); in test [3] it was -29.4% (inactive); in test [7], 12% (inactive); in test [8] it was 22% (inactive). The inhibition of aggregation in test [2] was -1.5% (inactive). The results for the nuclei count in test [2] and in test [3] were 99.3% and 114%, respectively. In addition, the fluorescence slope in test [4] is -0.333 (inactive). For the same compound, in test [5], the NADPH fluorescence slope is -5.3e-05 (inactive). Further, the slope in test [6] was 0.00612 (inactive).
For the compound `CCOC(=O)c1ccc(N2C(=O)CC(N(C)CCc3ccc(OC)c(OC)c3)C2=O)cc1` (configuration not stated), the cell count in test [1] came out at 451. Further, the inhibition was -7.1% (inactive) in test [1], -20.7% (inactive) in test [3], -7.6% (inactive) in test [7] and 25.6% (inactive) in test [8]. For the same compound, in test [2], the inhibition of aggregation is 2.9% (inactive). The nuclei count is 94.2% in test [2] and 117% in test [3]. The fluorescence slope in test [4] was -0.431 (inactive). In addition, in test [5], the NADPH fluorescence slope was 3.6e-05 (inactive). The slope in test [6] is 0.00246 (inactive).
In the case of `CCOc1ccccc1N1Cc2cc(C)c(C)cc2C1`, in test [1], the cell count amounted to 576. Further, the inhibition in test [1] was 2.9% (inactive); in test [3] it was -9% (inactive); in test [7], -0.273% (inactive); in test [8], -2.86% (inactive). The inhibition of aggregation in test [2] is 22.5% (inactive). The results for the nuclei count in test [2] and in test [3] were 110% and 118%, respectively. The fluorescence slope in test [4] is -0.543 (inactive). Besides, the NADPH fluorescence slope in test [5] was 1.2e-05 (inactive). In test [6], the slope was 0.00798 (inactive).
In the case of `CCOc1ccc(-c2nnc(SCC(=O)N3CCN(c4ccccc4)CC3)o2)cc1`, the cell count in test [1] came to 672. Besides, the inhibition was -8.6% (inactive) in test [1], -59.7% (inactive) in test [3], 2.37% (inactive) in test [7] and 14.8% (inactive) in test [8]. The inhibition of aggregation in test [2] is 8.1% (inactive). In addition, the nuclei count was determined as 101% in test [2] and 109% in test [3]. Also, the fluorescence slope in test [4] was -0.559 (inactive). For the same compound, in test [5], the NADPH fluorescence slope was 2.1e-05 (inactive). The slope in test [6] is 0.0058 (inactive).
As to `O=C(CSc1ncnc2c1oc1ccccc12)Nc1ccccc1C(F)(F)F`, the cell count in test [1] was 657. Further, the inhibition in test [1] was -2.9% (inactive); in test [3], -13.2% (inactive); in test [7] it was -3.61% (inactive); in test [8] it was 1.95% (inactive). For the same compound, the inhibition of aggregation in test [2] is -15.8% (inactive). Besides, the figures for the nuclei count in test [2] and in test [3] were 69.1% and 106%, respectively. In addition, the fluorescence slope in test [4] is -0.556 (inactive). For the same compound, the NADPH fluorescence slope in test [5] was -5.9e-06 (inactive). The slope in test [6] was 0.00657 (inactive).
For `CCOc1ccc(C2CC(=O)NC3=C2C(=O)CCC3)cc1Cl` (configuration not stated), the cell count in test [1] amounted to 481. The inhibition in test [1] is 10% (inactive); in test [3] it was -1.1% (inactive); in test [7], 5.45% (inactive); in test [8], 13.2% (inactive). Besides, the inhibition of aggregation in test [2] was 5.5% (inactive). Further, the nuclei count in test [2] was 106%; in test [3], 110%. The fluorescence slope in test [4] was -0.407 (inactive). Also, the NADPH fluorescence slope in test [5] was -3.2e-05 (inactive). In test [6], the slope was 0.00268 (inactive).
